Laboratory results reported in PubChem BioAssay AID1851 (National Center for Advancing Translational Sciences (NCATS), 2009).
Hit rate of the full screen: of about 16,000 compounds, about 5,100 (32%) were called active. Roughly 25% stayed inconclusive and do not appear here. Calls come from the whole dose curve; as a rule, active = well fitted curve in the direction sought with a large enough effect; inconclusive = small, poorly fitted or top-dose-only effect, or effect the other way; inactive = no such curve, though single readings can be large or run the other way. The list shows a part of the results.

The compounds below were run against Cytochrome P450 3A4 (Homo sapiens) (UniProt P08684) (assay: Cytochrome panel assay with activity outcomes). Details: recombinant CYP, pro-luciferin dealkylation, luminescence, p450-cyp3a4; series mostly up to 57.1 µM.
Cytochrome P450 3A4 (Homo sapiens), sequence (P08684 whole entry, looked up): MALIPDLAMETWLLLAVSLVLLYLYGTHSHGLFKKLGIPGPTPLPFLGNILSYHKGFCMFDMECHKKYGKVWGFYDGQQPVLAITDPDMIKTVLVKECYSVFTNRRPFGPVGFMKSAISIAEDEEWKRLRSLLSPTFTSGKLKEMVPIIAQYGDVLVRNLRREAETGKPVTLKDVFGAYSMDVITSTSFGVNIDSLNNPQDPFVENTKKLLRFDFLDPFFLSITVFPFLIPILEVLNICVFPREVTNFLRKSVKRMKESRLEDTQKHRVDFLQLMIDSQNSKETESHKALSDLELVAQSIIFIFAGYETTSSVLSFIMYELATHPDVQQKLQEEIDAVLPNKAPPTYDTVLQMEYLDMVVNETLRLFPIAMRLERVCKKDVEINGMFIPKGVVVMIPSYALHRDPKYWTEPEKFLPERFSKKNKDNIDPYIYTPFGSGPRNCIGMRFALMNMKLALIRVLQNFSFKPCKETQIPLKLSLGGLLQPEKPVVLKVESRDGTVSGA
% is set by controls: 0 for no effect and ±100 for the full control effect.

Structure (SMILES)	AC50	activity, negative = inhibition
Cc1ccc(CNC(=O)C2CCCN2C(=O)NCc2ccccc2)cc1 (stereo not given)	3.55 µM (active)	
O=C(CCn1c(=O)[nH]c2ccsc2c1=O)Nc1ccc(F)c(F)c1	inactive	
CCCCCCC/C=C\CCCCCCCCC(=O)O	inactive	
CN(C)C(=O)c1ccc(-c2nc(NC3CCNCC3)c3ccccc3n2)cc1	inactive	
CCCOc1ccccc1-c1nc2n[nH]nc2c(=O)[nH]1	inactive	
COc1ccccc1-c1cc(C(F)(F)F)nc(S(=O)(=O)CCCC(=O)NC(C)C)n1	12.6 µM (active)	
C[C@@H](C(=O)Nc1ccc2ccccc2c1)[C@@H]1C[C@@]1(C)[C@@H](NC(=O)OCc1ccccc1)c1ccccc1	7.94 µM (active)	
C=CCSc1nc(C)cc(/C=C\c2ccccc2)c1C#N	4.47 µM (active)	
CC1=C(C(N)=O)C(c2cccs2)n2nc(-c3cccc(Cl)c3)nc2N1 (stereo not given)	12.6 µM (active)	
Cn1c([N+](=O)[O-])cnc1COC(N)=O		-5.99% [at 25.6 µM] (inactive)
CCn1c(SCC(=O)c2ccc3ccccc3c2)nnc1-c1cccs1	3.98 µM (active)	
CC(C)OCCCN1C(=O)c2ccccc2C1C(=O)NC1CCCCC1 (stereo not given)	12.6 µM (active)	
Cc1ccc(C)c(OCCCC(C)(C)C(=O)O)c1	inactive	
CCN(CC(=O)Nc1ccc(N2CCOCC2)cc1)Cc1nc2ccccc2c(=O)[nH]1	inactive	
COc1ccc(C=O)cc1COc1ccc(C)cc1[N+](=O)[O-]	inactive	
CC1(C)CC(=O)C(C(c2cccc(O)c2O)C2C(=O)CC(C)(C)CC2=O)C(=O)C1		-5.88% [at 11.4 µM] (inactive)
O=C(O)[C@@H](O)[C@@H](O)[C@@H](O[C@H]1O[C@@H](CO)[C@@H](O)[C@@H](O)[C@@H]1O)[C@@H](O)CO		1.47% [at 25.6 µM] (inactive)
Cc1ccc2c(c1)N(CCC(=O)NCc1cccnc1)C(=O)CO2	3.55 µM (active)	
COc1cc(OC)cc(C(=O)NCC(=O)OC2CCOC2=O)c1 (stereo not given)	25.1 µM (active)	
CCn1c(SCC(=O)OC)nnc1C1CCCCC1	inactive	
OC[C@@H]1O[C@@H](N2CCN([C@@H]3O[C@@H](CO)[C@@H](O)[C@H](O)[C@H]3O)CC2)[C@@H](O)[C@H](O)[C@H]1O		2.3% [at 11.4 µM] (inactive)
Cc1cc(NC(=O)c2c([N+](=O)[O-])c(C)nn2C)no1	inactive	
Cc1cccc(NC(=S)N(CCc2nc3cc(C)c(C)cc3[nH]2)Cc2cccnc2)c1	2.24 µM (active)	
c1ccc(CCSc2nccn2-c2ccccc2)cc1	14.1 µM (active)	

Structure (SMILES)	AC50	activity, negative = inhibition
COc1cc(/C=C(/C#N)c2nc3ccccc3[nH]2)ccc1OCC(=O)Nc1ccccc1C	1.26 µM (active)	
CN(C)Cc1ccccc1-c1nccc(NCc2cccs2)n1	inactive	
O=C(NNc1nc2ccccc2s1)c1ccccc1F	inactive	
Cn1c2c(c(=O)n(C)c1=O)CN(CCN1CCNCC1)CN2	inactive	
Cc1cc2c(ncn2Cc2ccccc2)c([N+](=O)[O-])c1C	inactive	
COc1ccc2nc(SCC(=O)c3ccco3)[nH]c2c1	11.2 µM (active)	
O=C(c1cc(C(F)(F)F)cc(C(F)(F)F)c1)N1CCC2(CC1)CN(c1ccncc1)C2	inactive	
CCCc1ncc(C[n+]2ccccc2C)c(N)n1	inactive	
C/C(CCC(=O)OC[C@@H]1O[C@H](C#Cc2ccccc2)C=C[C@@H]1Oc1ccc(C)cc1)=N/O[C@@H](C)CN1CCCCc2nc(C)c(C)cc21	3.16 µM (active)	
Nc1nc2c(c(=O)[nH]1)N(C=O)[C@H](CNc1ccc(C(=O)N[C@@H](CCC(=O)O)C(=O)O)cc1)CN2	inactive	
Cc1cnc(NC(=O)CCCc2nc3ccccc3s2)s1	2 µM (active)	
CC(=O)N1CCC2(CC1)CN(Cc1ccccc1)C2	inactive	
CCOc1cccc(/C(O)=C2/C(=O)C(=O)N(Cc3cccnc3)C2c2ccco2)c1 (stereo not given)	12.6 µM (active)	
Cc1ccccc1C(=O)Nc1ccc(N2CCOCC2)nc1	inactive	
COC(=O)[C@H]1C[C@@H]1[C@H](NC(=O)c1cc(C)nn1C)c1ccccc1	6.31 µM (active)	
Cc1c(C(=O)O)oc2ccc(S(=O)(=O)NCc3ccc4c(c3)OCO4)cc12	15.8 µM (active)	
CCOC(=O)c1cc2c(=O)n3ccccc3nc2n(CCCOC)c1=NC(=O)C(C)(C)C	15.8 µM (active)	
COc1ccc2[nH]cc(CCNc3ncnc4ccc(-c5ccoc5)cc34)c2c1	3.98 µM (active)	
CCOc1ccccc1NC(=O)C(=O)NCC1CCCN1CC (stereo not given)	inactive	
NC[C@@H]1O[C@H](O[C@@H]2[C@H](O[C@@H]3O[C@H](CO)[C@@H](COC[C@H]4O[C@@H](CN)[C@@H](O)[C@@H](O)[C@@H]4N)[C@@H]3O)[C@@H](O)[C@@H](N)C[C@H]2N)[C@@H](N)[C@H](O)[C@@H]1O	inactive	
COc1ccc(C(=O)Nn2cnc3ccccc3c2=O)c(OC)c1	25.1 µM (active)	
C/C(=N\NC(N)=S)c1ccc[nH]1		-6.66% [at 11.4 µM] (inactive)
NC(=O)c1ncn([C@@H]2O[C@@H](CO)[C@@H](O)[C@H]2O)c1O	inactive	
CO[C@@H]1CC[C@@]2(C)[C@@H](CC[C@@]3(C)[C@H]2CC=C2[C@H]4CC(C)(C)[C@H](O)[C@@H](OC(C)=O)[C@]4(CO)[C@H](O)C[C@]23C)[C@@]1(C)CO (tested in a mixture with another compound)		-10.4% [at 25.6 µM] (inactive)

Structure (SMILES)	AC50	activity, negative = inhibition
O=C(Nc1ccccc1N1CCN(C(=O)c2ccccc2)CC1)c1cc(Br)ccc1Cl	3.55 µM (active)	
CCC(=O)N1CCn2c1nc1ccccc12	inactive	
CC(/C=C1\N=C(SCc2ccccc2Cl)SC1=O)=C\c1ccccc1	14.1 µM (active)	
CC(Sc1nnc(C(C)N(C)C)n1-c1ccc(Cl)cc1)C(=O)Nc1ccc2c(c1)OCO2 (stereo not given)	0.891 µM (active)	
COc1ccc(-n2c(=O)c(-c3ccc(F)cc3)nc3cncnc32)cc1	inactive	
COCCCn1nnnc1SCC(=O)N1CCCC1	inactive	
COC(=O)C/C=C\[C@H](C)[C@@H](OC)c1ccccc1Br		-22.3% [at 11.4 µM] (inactive)
COC(=O)c1cc(NC(=O)N2c3ccccc3Sc3ccccc32)cc(C(=O)OC)c1	7.94 µM (active)	
CCOc1ccc(C(=O)CN2CCN(S(=O)(=O)c3ccc(F)cc3)CC2)cc1	6.31 µM (active)	
Cc1ccc2nc(NC(=O)COC(=O)CSc3nc(C)cc(C)n3)sc2c1	inactive	
NCCS(=O)O	inactive	
COc1ccc(OC)c(/C=N/NC(=O)c2csc3ccccc23)c1		3.57% [at 2.29 µM] (inactive)
Cc1nnc(S(=O)(=O)c2ccc(N=Nc3c(N)nc(N)nc3N)cc2)s1		4.76% [at 11.4 µM] (inactive)
Cc1ccc(OCC(=O)Nc2ccc(Cl)cc2)c(-n2nc3ccccc3n2)c1		-10.5% [at 2.29 µM] (inactive)
Cn1c(=O)c2[nH]cnc2n(C)c1=O	inactive	
CCCOc1ccc(Cn2c(C)nc([N+](=O)[O-])c2SCC(O)COC)cc1[N+](=O)[O-] (stereo not given)	14.1 µM (active)	
CCCc1cc(=O)oc2cc(OCC(=O)N3CCc4ccccc43)ccc12	8.91 µM (active)	
C/C(=N\OC(=O)NC1CCCCC1)c1sc(-c2ccccc2)nc1C	15.8 µM (active)	
COc1ccccc1CCn1c(=O)c(-c2ccc(F)cc2)nc2cncnc21	3.98 µM (active)	
Cc1ccc(Sc2ccc(NC(=O)c3ccc(S(C)(=O)=O)cc3Cl)cc2)cc1	inactive	
CNc1nc(-c2ccccc2C(F)(F)F)nc2ccccc12	inactive	
CCC(=O)Nc1cccc(-c2nnc(-c3cccc(NC(=O)CC)c3)o2)c1	14.1 µM (active)	
C[C@@H]1c2cccc(O)c2C(O)=C2C(=O)[C@@]3(O)C(O)=C(C(N)=O)C(=O)[C@@H](N(C)C)[C@@H]3[C@@H](O)[C@@H]21	inactive	
CCOC(=O)CSc1nc2ccccc2c(=O)n1CC1CCC(C(=O)NCc2ccco2)CC1 (stereo not given)	5.01 µM (active)	

Structure (SMILES)	AC50	activity, negative = inhibition
Cc1ccc(-n2c(=O)c3sccc3n(CC(=O)NCc3ccco3)c2=O)cc1F	inactive	
CN(C)c1nc(C#N)nc(N2CCOCC2)n1	inactive	
O=C(c1ccc(COc2ccc(F)cc2)o1)n1cccn1	inactive	
C=C(C)[C@H]1CC=C(C)/C(=N/NC(=O)CNc2ccccc2OC)C1	10 µM (active)	
CS(=O)(=O)c1nc2ccccc2n1Cc1ccccc1	inactive	
O=c1c(-c2nc3ccccc3s2)cccn1Cc1ccccc1	17.8 µM (active)	
O=C(CSc1ccc(Cl)cc1)Nc1cccc(NC(=O)c2ccco2)c1		-17.5% [at 11.4 µM] (inactive)
O=C1C2=CC[C@H]3C(=O)N(c4cccc(Oc5ccccc5)c4)C(=O)[C@@H]3[C@@H]2[C@H](O)[C@@H]2O[C@H]12		-4.92% [at 11.4 µM] (inactive)
COc1cccc(-c2cc(NCc3ccccc3)ncn2)c1	25.1 µM (active)	
Cc1ccc(C(=O)O/N=C/c2c(Cl)n(C)c3ccccc23)cc1	inactive	
Cc1nc([N+](=O)[O-])c(N2CCN(C)CC2)n1Cc1ccccc1	inactive	
c1ccc2cc(C3=NCCN3)ncc2c1	inactive	
Oc1cc2c(cc1O)[C@H](c1ccccc1)CNCC2	inactive	
Cc1cccc(NC(=O)c2ccc([N+](=O)[O-])o2)n1	inactive	
C=CCn1c(COc2ccccc2)nnc1SCC(=O)N/N=C/c1ccc(C)cc1	3.16 µM (active)	
CCn1c(=O)c2c(nc3n2CCS3)n(C)c1=O	inactive	
CCC(CC)C(=O)Nc1cccc(C(=O)Nc2ccc(OC)cc2[N+](=O)[O-])c1	inactive	
COc1cccc(-c2csc(N3CCN(C(=S)Nc4ccccc4)CC3)n2)c1	8.91 µM (active)	
Cc1cc(C)c2cc(CN(Cc3nnnn3Cc3ccc(F)cc3)C3CCCC3)c(=O)[nH]c2c1	10 µM (active)	
CC(C)c1ccc(OCc2ccc(C(=O)N3CCN(c4ccccn4)CC3)cc2)cc1	inactive	
O=C(Nc1cc2c(oc1=O)CCCC2=O)c1ccc(Cl)cc1	inactive	
CCOC(=O)N/N=C1/C[C@@H](O)[C@@H](O)[C@@H]2[C@@H]3C(=O)N(Cc4ccc5c(c4)OCO5)C(=O)[C@H]3CC[C@@H]12	3.98 µM (active)	
CCOC(=O)n1ccn(C)c1=S	inactive	
